# The supplement of paper PMC8975748
# Structures can show the parent of a compound that is named as a salt. ± gives the standard deviation of the averaged measurements.
# Key:
# [1] = test system: Saccharomyces cerevisiae BY4741 SeMeCo community; experiment: mean cell size (pixel area) (pixels); higher = larger cells; conditions: 10 µM; 24 h; SM minimal medium
# In short: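 Harmony analysis of automated confocal images of paraformaldehyde-fixed yeast gave the mean cell pixel area per well. The yeast was a Saccharomyces cerevisiae BY4741 community carrying four plasmids, each with a fluorescent marker and each complementing one auxotrophy, incubated for 24 h in SM medium containing drug at a final 10 µM in 384-well plates. Results are averaged over 3 replicates. Same SeMeCo high-content imaging drug screen: Selleck FDA-approved drugs at 10 µM, 24 h in SM medium, 384-well plates, 3 replicates.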
# [2] = test system: Saccharomyces cerevisiae BY4741 SeMeCo community; experiment: z-score of prototroph abundance vs DMSO median; higher = larger share of this subpopulation than in DMSO controls; conditions: 10 µM; 24 h; SM minimal medium; subpopulation (auxotrophy): Prototroph
# In short: (§1)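 A community of Saccharomyces cerevisiae BY4741 was built from four plasmids that each restored one auxotrophy and encoded a distinct fluorescent protein. Pre-grown overnight to OD600 1.0 and diluted to 0.3, it was dispensed at 70 µl into 384-well plates acoustically predosed with library drugs for a final 10 µM, and grown 24 h in minimal SM medium. Cells were then paraformaldehyde-fixed and imaged by automated confocal microscopy. Thresholds and autofluorescence correction came from single-auxotroph fluorescent strains, and each subpopulation's abundance was scored as a z-score relative to the vehicle-well median.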
# [3] = test system: Saccharomyces cerevisiae BY4741 SeMeCo community; experiment: z-score of subpopulation abundance vs DMSO median, subpopulation auxotrophic for M; higher = larger share of this subpopulation than in DMSO controls; conditions: 10 µM; 24 h; SM minimal medium; subpopulation (auxotrophy): M
# In short: as §1
# [4] = test system: Saccharomyces cerevisiae BY4741 SeMeCo community; experiment: z-score of subpopulation abundance vs DMSO median, subpopulation auxotrophic for L; higher = larger share of this subpopulation than in DMSO controls; conditions: 10 µM; 24 h; SM minimal medium; subpopulation (auxotrophy): L
# In short: as §1
# [5] = test system: Saccharomyces cerevisiae BY4741 SeMeCo community; experiment: z-score of subpopulation abundance vs DMSO median, subpopulation auxotrophic for U; higher = larger share of this subpopulation than in DMSO controls; conditions: 10 µM; 24 h; SM minimal medium; subpopulation (auxotrophy): U
# In short: as §1
# [6] = test system: Saccharomyces cerevisiae BY4741 SeMeCo community; experiment: z-score of subpopulation abundance vs DMSO median, subpopulation auxotrophic for H; higher = larger share of this subpopulation than in DMSO controls; conditions: 10 µM; 24 h; SM minimal medium; subpopulation (auxotrophy): H
# In short: as §1
# [7] = test system: Saccharomyces cerevisiae BY4741 SeMeCo community; experiment: z-score of subpopulation abundance vs DMSO median, subpopulation auxotrophic for LU; higher = larger share of this subpopulation than in DMSO controls; conditions: 10 µM; 24 h; SM minimal medium; subpopulation (auxotrophy): LU
# In short: as §1
# [8] = test system: Saccharomyces cerevisiae BY4741 SeMeCo community; experiment: z-score of subpopulation abundance vs DMSO median, subpopulation auxotrophic for LM; higher = larger share of this subpopulation than in DMSO controls; conditions: 10 µM; 24 h; SM minimal medium; subpopulation (auxotrophy): LM
# In short: as §1
# [9] = test system: Saccharomyces cerevisiae BY4741 SeMeCo community; experiment: z-score of subpopulation abundance vs DMSO median, subpopulation auxotrophic for HM; higher = larger share of this subpopulation than in DMSO controls; conditions: 10 µM; 24 h; SM minimal medium; subpopulation (auxotrophy): HM
# In short: as §1
# [10] = test system: Saccharomyces cerevisiae BY4741 SeMeCo community; experiment: z-score of subpopulation abundance vs DMSO median, subpopulation auxotrophic for HU; higher = larger share of this subpopulation than in DMSO controls; conditions: 10 µM; 24 h; SM minimal medium; subpopulation (auxotrophy): HU
# In short: as §1
# [11] = test system: Saccharomyces cerevisiae BY4741 SeMeCo community; experiment: z-score of subpopulation abundance vs DMSO median, subpopulation auxotrophic for HL; higher = larger share of this subpopulation than in DMSO controls; conditions: 10 µM; 24 h; SM minimal medium; subpopulation (auxotrophy): HL
# In short: as §1
# [12] = test system: Saccharomyces cerevisiae BY4741 SeMeCo community; experiment: z-score of subpopulation abundance vs DMSO median, subpopulation auxotrophic for HLU; higher = larger share of this subpopulation than in DMSO controls; conditions: 10 µM; 24 h; SM minimal medium; subpopulation (auxotrophy): HLU
# In short: as §1
# [13] = test system: Saccharomyces cerevisiae BY4741 SeMeCo community; experiment: z-score of subpopulation abundance vs DMSO median, subpopulation auxotrophic for HLM; higher = larger share of this subpopulation than in DMSO controls; conditions: 10 µM; 24 h; SM minimal medium; subpopulation (auxotrophy): HLM
# In short: as §1
# [14] = test system: Saccharomyces cerevisiae BY4741 SeMeCo community; experiment: z-score of subpopulation abundance vs DMSO median, subpopulation auxotrophic for HUM; higher = larger share of this subpopulation than in DMSO controls; conditions: 10 µM; 24 h; SM minimal medium; subpopulation (auxotrophy): HUM
# In short: as §1
# [15] = test system: Saccharomyces cerevisiae BY4741 SeMeCo community; experiment: z-score of subpopulation abundance vs DMSO median, subpopulation auxotrophic for LUM; higher = larger share of this subpopulation than in DMSO controls; conditions: 10 µM; 24 h; SM minimal medium; subpopulation (auxotrophy): LUM
# In short: as §1
# [16] = test system: Saccharomyces cerevisiae BY4741 SeMeCo community; experiment: z-score of subpopulation abundance vs DMSO median, subpopulation auxotrophic for HLUM; higher = larger share of this subpopulation than in DMSO controls; conditions: 10 µM; 24 h; SM minimal medium; subpopulation (auxotrophy): HLUM
# In short: as §1
# [17] = test system: Saccharomyces cerevisiae BY4741 SeMeCo community; experiment: z-score of subpopulation abundance vs DMSO median, subpopulation auxotrophic for UM; higher = larger share of this subpopulation than in DMSO controls; conditions: 10 µM; 24 h; SM minimal medium; subpopulation (auxotrophy): UM
# In short: as §1
Structure (SMILES),mean cell size [1],z-score of prototroph abundance [2],z-score of subpopulation abundance [3],z-score of subpopulation abundance [4],z-score of subpopulation abundance [5],z-score of subpopulation abundance [6],z-score of subpopulation abundance [7],z-score of subpopulation abundance [8],z-score of subpopulation abundance [9],z-score of subpopulation abundance [10],z-score of subpopulation abundance [11],z-score of subpopulation abundance [12],z-score of subpopulation abundance [13],z-score of subpopulation abundance [14],z-score of subpopulation abundance [15],z-score of subpopulation abundance [16],z-score of subpopulation abundance [17]
CO/N=C(\C(=O)N[C@@H]1C(=O)N2C(C(=O)O)=C(CSC(=O)c3ccco3)CS[C@H]12)c1csc(N)n1 [Ceftiofur HCl],12.54 ± 0.051,-0.76,-0.14,-0.69,1.47,-0.05,1,-0.53,0.46,0.85,-0.8,0.02,0.11,2.38,-0.05,0.19,
C[C@]12CCC(=O)C=C1[C@@H]1C[C@@H]1[C@H]1[C@@H]3[C@@H]4C[C@@H]4[C@@]4(CCC(=O)O4)[C@@]3(C)CC[C@@H]12 [Drospirenone],12.53 ± 0.089,,0.59,-0.08,-0.17,-0.17,0.11,1.26,0.03,0.03,0.14,0.26,0.31,-0.41,0.85,-0.05,
CC1=C(C(=O)O)N2C(=O)[C@@H](NC(=O)[C@H](N)C3=CCC=CC3)[C@H]2SC1 [Cefradine],12.12 ± 0.02,0.86,-0.36,0.14,0.07,-0.04,-1.14,-0.58,-0.73,-0.92,0.06,-0.16,0.04,-0.79,,0.1,-0.6
CN1C2CCCC1CC(NC(=O)c1nn(C)c3ccccc13)C2 (stereo not drawn) [Granisetron],12.3 ± 0.14,-0.04,1.71,-0.54,0.07,-1.03,-0.92,-0.49,0.6,-0.71,-1.17,-0.07,-0.1,0.05,,-0.81,0.55
CC(=O)NO [Acetohydroxamic acid],12.5 ± 0.15,-0.09,-0.27,1.33,-0.68,0.14,-0.13,0.84,0.32,-0.11,,0.42,0.6,0.08,1.04,0.86,
C#CCN(C)Cc1ccccc1 [Pargyline hydrochloride],12.7 ± 0.23,0.24,-0.55,0.76,,,1.29,-0.51,-0.95,-0.08,,0.43,-0.13,0,0.15,0.1,-0.55
Cc1onc(-c2ccccc2Cl)c1C(=O)N[C@@H]1C(=O)N2[C@@H]1SC(C)(C)[C@@H]2C(=O)O [Cloxacillin Sodium],12.44 ± 0.058,-1.62,0.44,0.15,0.9,-0.29,0.4,0.63,-0.01,0.86,-0.33,0.44,0.97,2.07,,1.38,
CN(Cc1cnc2nc(N)nc(N)c2n1)c1ccc(C(=O)N[C@@H](CCC(=O)O)C(=O)O)cc1 [Methotrexate disodium],15.01 ± 0.07,0.74,-6.18,-0.58,-4.34,15.3,-3.33,-1.46,1.68,-1.36,10.8,0.91,14.3,-2.01,,19.8,-5.52
Cc1cc(C)nc(O)n1.O=C(Nc1ccc([N+](=O)[O-])cc1)Nc1ccc([N+](=O)[O-])cc1 [Nicarbazin],12.4 ± 0.18,,-0.21,-0.96,0.5,,0.22,-1.07,-0.62,-0.22,-1.2,-0.28,-0.49,-0.86,,-0.56,-0.4
C[C@]12CC[C@@H]3c4ccc(O)cc4C[C@@H](CCCCCCCCC[S+]([O-])CCCC(F)(F)C(F)(F)F)[C@H]3[C@@H]1CC[C@@H]2O (stereo partly drawn) [Fulvestrant],12.4 ± 0.074,,0.89,1.23,-0.43,0.56,0.81,1.39,0.9,0.88,0.87,1.48,0.89,1.23,1.7,1.35,
CCCCN1CCCCC1C(=O)Nc1c(C)cccc1C (stereo not drawn) [Bupivacaine HCl],12.48 ± 0.1,0.23,0.05,-0.57,,0.67,-0.05,-0.93,0.01,-0.26,-0.36,-0.41,0.32,-0.41,-0.72,-0.67,0.27
